# Results filed as inconclusive are left out. A call without a number means that no potency is given here. Active and inactive are the calls of the source. Unless noted, the call rests on the fitted dose curve.
# Test: qHTS assay to identify small molecule agonists of the endoplasmic reticulum stress response signaling pathway - cell viability counter screen (AID 1159517);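 further: HeLa cells carrying an ER stress response element beta-lactamase reporter; nearly all actives have a fitted effect of over 50% in size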
# Settings: ESRE-bla HeLa viability, CellTiter-Glo luminescence, 5 h; series mostly up to 61 µM
# In short: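 After overnight attachment, ESRE-bla HeLa cells were treated with Tox21 library compounds for 5 hr. CellTiter-Glo luminescence, read 30 min post-addition at room temperature, reported viability.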
row,Structure (SMILES),outcome
1,O=C(CCCl)NCc1ccccc1,inactive
2,O=C(O[C@@H](C(=O)O)[C@@H](OC(=O)c1ccccc1)C(=O)O)c1ccccc1,inactive
3,Nc1cccc(S(=O)(=O)O)c1,inactive
4,CCOC(=O)c1ccccc1O,inactive
5,CCCOCCC,inactive
6,CC1(C)S[C@@H]2[C@H](NC(=O)C(C(=O)O)c3ccccc3)C(=O)N2[C@H]1C(=O)O (some centres undefined),inactive
7,Cc1cc(NS(=O)(=O)c2ccc(N)cc2)nc(C)n1,inactive
8,Cc1ccc(C)c(N)c1,inactive
9,Cc1cc(S(=O)(=O)O)c(N)cc1Cl,inactive
10,Cc1nnc(SCC2=C(C(=O)O)N3C(=O)[C@@H](NC(=O)Cn4cnnn4)[C@H]3SC2)s1,inactive
11,CC(C)(C)C1CCCCC1=O (centres undefined),inactive
12,CCCC(CCC)(C(=O)OCC)C(=O)OCC,inactive
13,CC(CNC1CCCCC1)OC(=O)c1ccccc1 (centres undefined),inactive
14,CCOc1ccc(OCC)c(Cl)c1,inactive
15,O=C(O)[C@@H]1CSCN1,inactive
16,CC1=C(O)C(=O)OC1C (centres undefined),inactive
17,Cc1ncc(CO)c(CN)c1O,inactive
18,O=S(=O)(O)C(F)(F)F,inactive
19,CN1CCN(c2c(F)cc3c(=O)c(C(=O)O)cn(CCF)c3c2F)CC1,inactive

row,Structure (SMILES),outcome
1,O=C(O)c1cccc(Cl)c1Cl,inactive
2,Cc1ccc([N+](=O)[O-])cc1Cl,inactive
3,NCCCN1CCN(CCCN)CC1,inactive
4,FC(F)(F)c1ccccc1,inactive
5,COC(=O)N[C@H](C(=O)N[C@@H](Cc1ccccc1)[C@@H](O)CN(Cc1ccc(-c2ccccn2)cc1)NC(=O)[C@@H](NC(=O)OC)C(C)(C)C)C(C)(C)C,inactive
6,OCCN1CCN(CCO)CC1,inactive
7,CCCCN1C[C@H](O)[C@@H](O)[C@H](O)[C@H]1CO,inactive
8,O=CCCc1ccccc1,inactive
9,CCN[C@H]1CN(CCCOC)S(=O)(=O)c2sc(S(N)(=O)=O)cc21,inactive
10,C=Cc1ccccc1,inactive
11,COc1cc(Cl)ccc1Cl,inactive
12,Cc1ccsc1C(=CCCN1CCC[C@@H](C(=O)O)C1)c1sccc1C,inactive
13,N#CSCC(=O)O,inactive
14,CC1(C)C(=O)N(Cl)C(=O)N1Br,inactive
15,CC(C)Nc1nc(N)nc(Cl)n1,inactive
16,CC(C)S,inactive
17,COc1cc(C)ccc1C(C)C,inactive
18,CCC1(C)NC(=O)NC1=O (centres undefined),inactive
19,C=C(C)C(=O)OCCOP(=O)(O)O,inactive

# Test: qHTS assay to identify small molecule antagonists of the retinoid-related orphan receptor gamma (ROR-gamma) signaling pathway - cell viability counter screen (AID 1159520; active means well fitted cell-killing curve with a large enough effect in the repeat runs; further: nearly all actives have a fitted effect of over 50% in size)
# Settings: Tet-on RORgamma CHO cells viability, ATP luminescence, 16 h; series mostly up to 92.4 µM
# In short: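 Cytotoxicity was read from cellular ATP (CellTiter-Glo luminescence) after 16 hr at 37 C with 1 uM doxycycline induction. The inducer was added 2 hr after compound transfer to Tet-on ROR gamma CHO cells.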
row,Structure (SMILES),Potency
1,O=C(CCCl)NCc1ccccc1,inactive
2,O=C(O[C@@H](C(=O)O)[C@@H](OC(=O)c1ccccc1)C(=O)O)c1ccccc1,inactive
3,Nc1cccc(S(=O)(=O)O)c1,inactive
4,CCOC(=O)c1ccccc1O,inactive
5,CCCOCCC,inactive
6,CC1(C)S[C@@H]2[C@H](NC(=O)C(C(=O)O)c3ccccc3)C(=O)N2[C@H]1C(=O)O (some centres undefined),inactive
7,Cc1cc(NS(=O)(=O)c2ccc(N)cc2)nc(C)n1,inactive
8,Cc1ccc(C)c(N)c1,inactive
9,Cc1cc(S(=O)(=O)O)c(N)cc1Cl,inactive
10,Cc1nnc(SCC2=C(C(=O)O)N3C(=O)[C@@H](NC(=O)Cn4cnnn4)[C@H]3SC2)s1,inactive
11,CC(C)(C)C1CCCCC1=O (centres undefined),inactive
12,CCCC(CCC)(C(=O)OCC)C(=O)OCC,inactive
13,CC(CNC1CCCCC1)OC(=O)c1ccccc1 (centres undefined),inactive
14,CCOc1ccc(OCC)c(Cl)c1,inactive
15,O=C(O)[C@@H]1CSCN1,inactive
16,CC1=C(O)C(=O)OC1C (centres undefined),inactive
17,Cc1ncc(CO)c(CN)c1O,inactive
18,O=S(=O)(O)C(F)(F)F,inactive
19,CN1CCN(c2c(F)cc3c(=O)c(C(=O)O)cn(CCF)c3c2F)CC1,inactive

row,Structure (SMILES),Potency
1,O=C(O)c1cccc(Cl)c1Cl,inactive
2,Cc1ccc([N+](=O)[O-])cc1Cl,inactive
3,NCCCN1CCN(CCCN)CC1,inactive
4,FC(F)(F)c1ccccc1,inactive
5,COC(=O)N[C@H](C(=O)N[C@@H](Cc1ccccc1)[C@@H](O)CN(Cc1ccc(-c2ccccn2)cc1)NC(=O)[C@@H](NC(=O)OC)C(C)(C)C)C(C)(C)C,inactive
6,OCCN1CCN(CCO)CC1,inactive
7,CCCCN1C[C@H](O)[C@@H](O)[C@H](O)[C@H]1CO,inactive
8,O=CCCc1ccccc1,inactive
9,CCN[C@H]1CN(CCCOC)S(=O)(=O)c2sc(S(N)(=O)=O)cc21,inactive
10,C=Cc1ccccc1,inactive
11,COc1cc(Cl)ccc1Cl,inactive
12,Cc1ccsc1C(=CCCN1CCC[C@@H](C(=O)O)C1)c1sccc1C,inactive
13,N#CSCC(=O)O,inactive
14,CC1(C)C(=O)N(Cl)C(=O)N1Br,inactive
15,CC(C)Nc1nc(N)nc(Cl)n1,inactive
16,CC(C)S,inactive
17,COc1cc(C)ccc1C(C)C,inactive
18,CCC1(C)NC(=O)NC1=O (centres undefined),inactive
19,C=C(C)C(=O)OCCOP(=O)(O)O,inactive

# Test: qHTS assay to identify small molecule agonists of the AP-1 signaling pathway - cell viability counter screen (AID 1159525); further: nearly all actives have a fitted effect of over 55% in size
# Settings: ME-180 (cervical carcinoma) AP-1-bla cells viability, ATP luminescence, 5 h; series mostly up to 76.8 µM
# In short: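 Intracellular ATP by Cell Titer Glo luminescence (30 min, RT) in the same ME-180 AP-1-bla wells after the 5 h compound exposure at 37 °C. Normalised to tetra n-octyl ammonium bromide and DMSO controls.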
row,Structure (SMILES),outcome
1,O=C(CCCl)NCc1ccccc1,inactive
2,O=C(O[C@@H](C(=O)O)[C@@H](OC(=O)c1ccccc1)C(=O)O)c1ccccc1,inactive
3,Nc1cccc(S(=O)(=O)O)c1,inactive
4,CCOC(=O)c1ccccc1O,inactive
5,CCCOCCC,inactive
6,CC1(C)S[C@@H]2[C@H](NC(=O)C(C(=O)O)c3ccccc3)C(=O)N2[C@H]1C(=O)O (some centres undefined),inactive
7,Cc1cc(NS(=O)(=O)c2ccc(N)cc2)nc(C)n1,inactive
8,Cc1ccc(C)c(N)c1,inactive
9,Cc1cc(S(=O)(=O)O)c(N)cc1Cl,inactive
10,Cc1nnc(SCC2=C(C(=O)O)N3C(=O)[C@@H](NC(=O)Cn4cnnn4)[C@H]3SC2)s1,inactive
11,CC(C)(C)C1CCCCC1=O (centres undefined),inactive
12,CCCC(CCC)(C(=O)OCC)C(=O)OCC,inactive
13,CC(CNC1CCCCC1)OC(=O)c1ccccc1 (centres undefined),inactive
14,CCOc1ccc(OCC)c(Cl)c1,inactive
15,O=C(O)[C@@H]1CSCN1,inactive
16,CC1=C(O)C(=O)OC1C (centres undefined),inactive
17,Cc1ncc(CO)c(CN)c1O,inactive
18,O=S(=O)(O)C(F)(F)F,inactive
19,CN1CCN(c2c(F)cc3c(=O)c(C(=O)O)cn(CCF)c3c2F)CC1,inactive

row,Structure (SMILES),outcome
1,O=C(O)c1cccc(Cl)c1Cl,inactive
2,Cc1ccc([N+](=O)[O-])cc1Cl,inactive
3,NCCCN1CCN(CCCN)CC1,inactive
4,FC(F)(F)c1ccccc1,inactive
5,COC(=O)N[C@H](C(=O)N[C@@H](Cc1ccccc1)[C@@H](O)CN(Cc1ccc(-c2ccccn2)cc1)NC(=O)[C@@H](NC(=O)OC)C(C)(C)C)C(C)(C)C,inactive
6,OCCN1CCN(CCO)CC1,inactive
7,CCCCN1C[C@H](O)[C@@H](O)[C@H](O)[C@H]1CO,inactive
8,O=CCCc1ccccc1,inactive
9,CCN[C@H]1CN(CCCOC)S(=O)(=O)c2sc(S(N)(=O)=O)cc21,inactive
10,C=Cc1ccccc1,inactive
11,COc1cc(Cl)ccc1Cl,inactive
12,Cc1ccsc1C(=CCCN1CCC[C@@H](C(=O)O)C1)c1sccc1C,inactive
13,N#CSCC(=O)O,inactive
14,CC1(C)C(=O)N(Cl)C(=O)N1Br,inactive
15,CC(C)Nc1nc(N)nc(Cl)n1,inactive
16,CC(C)S,inactive
17,COc1cc(C)ccc1C(C)C,inactive
18,CCC1(C)NC(=O)NC1=O (centres undefined),inactive
19,C=C(C)C(=O)OCCOP(=O)(O)O,inactive
